Compounds with a hit are over-represented: about 5.1% of the library has one in this group of screens.
ANO1 block: TMEM16A chloride channel inhibitors, primary screen, cell-based, HTS | HEK293 TMEM16A/YFP iodide influx fluorescence, ionomycin | AID 588511, 2011 | normalized B-score (activity score, 25-100; higher = stronger inhibition) at 10 µM | hit rate 1.2% among 310,000;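 active = ratio plate-corrected score three or more library SD toward inhibition, starting fluorescence score within five deviations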;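 also: score derived from kinetic fluorescence span divided by baseline fluorescence per well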
MPTP block: mitochondrial permeability transition pore inhibitors, primary screen, biochemical, isolated mouse mitochondria, absorbance; Ca2+ swelling absorbance, 30 min; inhibition, % at 10 µM; hit rate 1.4% among 360,000; AID 602449, 2012;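 active = inhibition of 50% or more, scaled per plate between neutral and stimulator controls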;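 also: 0% = DMSO wells given calcium and 100% = 1 mM EGTA wells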
CRFBP-R2 block: antagonists of CRF-BP/CRF-R2 complex, primary screen, cell-based, HEK293, calcium dye fluorescence, uHTS; inhibition, % at 11.8 µM; hit rate 0.59% among 350,000; AID 588475, 2011; CRF-induced calcium fluorescence;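 active = inhibition of the ligand-induced calcium signal above about 50% at the single tested concentration, limit read from the data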
CRFR2-BP ag: agonists of CRF-BP/CRF-R2 complex, primary screen, cell-based, HEK293, calcium dye fluorescence, uHTS; CRF-binding protein / CRF receptor 2 complex (human); calcium dye fluorescence (FLIPR); percent of saturating CRF peptide response; activation, % at 13.2 µM; hit rate 0.46% among 350,000; AID 588473, 2011;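 active = activation of at least 50%, plus an integration ratio under a set limit after plate pattern correction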;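 also: plate controls were neutral control wells without compound for no effect and CRF at EC100 for full effect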
GRIN3A LBD mod: binders of NR3A ligand-binding domain, primary screen, biophysical, differential scanning fluorimetry, uHTS | Glutamate receptor ionotropic, NMDA 3A (GRIN3A) ligand-binding domain | NR3A LBD differential scanning fluorimetry, Tm shift; 0% = protein alone, 100% = glycine-bound protein | Tm shift relative to glycine control, % at 25 µM | hit rate 2.5% among 340,000 | AID 1259313, 2017;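 active = melting temperature shift of at least 10% of the positive control shift, at one fixed dose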
ANO1 activ: TMEM16A chloride channel activators or potentiators, primary screen, cell-based, HTS | Anoctamin-1 (Mus musculus), Q8BHY3 | HEK293 TMEM16A/YFP-H148Q/I152L, iodide quench fluorescence; stronger effect = lower value | B-score at 10 µM | hit rate 0.3% among 340,000 | AID 623877, 2012;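 active = fluorescence-ratio B-score plate-corrected deviation score at least 3 library SD below zero, with starting fluorescence score within 5 deviations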;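 also: channel opened by trigger with iodide after compound preincubation; score built on the fluorescence ratio of max minus min over baseline; more negative score means more quench and so TMEM16A activation or potentiation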
TMEM16A reconf: TMEM16A chloride channel inhibitors, confirmation, cell-based, re-confirmation; hit rate 39% among 2,300; HEK293 TMEM16A/YFP-H148Q, iodide quench fluorescence; ionomycin added to raise cell calcium; inhibition, % at 10 µM; AID 652189, 2013; shares compounds with ANO1 block;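 active = mean duplicate percent inhibition, scaled so buffer wells are 0 and the reference blocker 100, over three buffer SD above buffer mean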
TMEM16A Ca cntr: calcium mobilization in TMEM16A/YFP HEK293 cells, confirmation, counter-screen for TMEM16A inhibitor project. Fluo4 calcium mobilization. shares compounds with ANO1 block. calcium response (% of ionomycin), % at 10 µM. hit rate 2% among 2,300;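 active = duplicate-averaged calcium signal over 20% of the ionomycin maximum, relative to buffer baseline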;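 also: each well's signal is peak minus trough fluorescence divided by its pre-addition baseline; 0% = buffer wells and 100% = ionomycin wells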
Parental YFP cnt: iodide YFP quench changes in parental YFP-HEK293, counter-screen for TMEM16A inhibitor project, cell-based; shares compounds with ANO1 block; ionomycin; YFP ratio F(max-min)/F0 at 10 µM; 2,300 tested, under 10 active; AID 652233, 2013;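 active = yellow fluorescent protein signal ratio exceeding the buffer control mean by over 5 SD of those controls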;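 also: ratio is mean of duplicate wells from kinetic YFP trace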
ClC-1 inh: ClC-1 chloride channel inhibition, selectivity assay for TMEM16A inhibitor project, cell-based, voltage-dependent ClC-1. shares compounds with ANO1 block. 2,300 tested, under 10 active. CHO ClC-1-YFP, iodide influx fluorescence quench; iodide control reads 0, buffer control 100. AID 652236, 2013. ratio percent, % at 10 µM;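 active = duplicate-mean ratio percent above the mean of iodide-only control wells, which defines zero, plus 5 of their SD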;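 also: higher percent means stronger block of ClC-1 iodide influx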
The depositor's hits bear a star; i = inactive; . = not tested or not shown.

SMILES | ANO1 block | MPTP block | CRFBP-R2 block | CRFR2-BP ag | GRIN3A LBD mod | ANO1 activ | TMEM16A reconf | TMEM16A Ca cntr | Parental YFP cnt | ClC-1 inh
O=C(OCc1nc2ccccc2s1)C1CCN(C2=NS(=O)(=O)c3ccccc32)CC1 | 25* | 47 | -13 | 1 | 3 | i | 16%* | i | -0.89 | -4
Cc1oc2c(c(C)cc3oc(=O)c(CC(=O)NCCCO)c(C)c32)c1C | i | 1 | 0 | 0 | 0 | i | i | i | -1 | -2
Nc1nonc1C(=O)NCCNCc1ccccc1 | i | 1 | 2 | 3 | 1 | i | . | . | . | .
COc1ccc(OC)c(/C=C/c2nc3ccccc3[nH]c2=O)c1 | i | 0 | -71 | 42 | 0 | i | i | i | -1 | 16
O=C(Cc1ccc(Cl)cc1Cl)Nc1ccncc1 | i | 39 | 2 | -2 | -2 | i | . | . | . | .
COc1ccc(NC(=O)COc2cc(C)cc(C)c2)cc1S(=O)(=O)N1CCCCC1 | 25* | 0 | -1 | 0 | 24* | i | i | i | -0.89 | -20
CCNC(=O)C1(C)CCN(C(=O)c2ccc(N(C)C)cc2)C1 (configuration not stated) | . | 0 | . | . | . | . | . | . | . | .
CC#CCN(Cc1ccco1)C(=O)C1CCC(=O)N(CCc2cccc(F)c2)C1 (configuration not stated) | . | 0 | 3 | -1 | . | . | . | . | . | .
CCC1c2ccc(C)n2CCN1C(=O)Nc1ccccc1C(=O)OC (configuration not stated) | i | -1 | -2 | 4 | 0 | i | i | i | -1.1 | -14
Cc1cc(C)cc(NC(=O)CCCCCN2C(=O)[C@@H]3Cc4ccccc4CN3C2=O)c1 | i | -1 | -9 | -2 | -1 | i | . | . | . | .
CCN1/C(=C/C(C)=O)Sc2ccc(OC)cc21 | i | 0 | 14 | -1 | 1 | i | . | . | . | .
CC(C)(C)NC(=O)Cn1c(SCC(N)=O)nc2ccccc21 | 100* | -2 | 6 | -3 | -2 | i | i | i | -1.1 | -8
O=C(CCNC(=O)c1ccco1)Nc1nc(-c2ccccc2)cs1 | . | 0 | -3 | -1 | 0 | . | . | . | . | .
O=S(=O)(Nc1cc(S(=O)(=O)N2CCOCC2)ccc1N1CCOCC1)c1ccc2c(c1)OCCO2 | i | 0 | -2 | 0 | 0 | i | . | . | . | .
Cc1ccc(C(=O)N2c3ccccc3N(Cc3ccccc3)C(=O)C2(C)C)cc1 | 100* | 3 | 52* | 6 | -1 | i | 24%* | i | -0.97 | -10
COc1ccc(N(CC(=O)NC2CCCC2)C(=O)Cn2nnc(-c3ccc(C)cc3)n2)cc1 | 25* | -2 | 13 | -1 | -2 | i | i | i | -0.93 | -4
Cc1nc(C)c(-c2csc(Nc3ccccn3)n2)s1 | 25* | 0 | 0 | 0 | -13 | i | 28%* | i | -1.1 | -6
COc1ccc(S(=O)(=O)NC2CCCC2)cc1C(N)=O | i | 0 | -10 | 2 | 0 | i | . | . | . | .
CN(c1ccccc1)S(=O)(=O)c1cccc(NC(=O)CSc2nnc(N)s2)c1 | 100* | 8 | -8 | 1 | -6 | i | 35%* | i | -0.75 | -18
Cc1ccc(S(=O)(=O)N2CCN(C(=O)CCC(=O)NCc3cccc(C(F)(F)F)c3)CC2)cc1 | 25* | -1 | 10 | -1 | 0 | i | i | i | -1.2 | -20
Cc1ccc(-c2nc(CNC(=O)c3cc(C)on3)cs2)cc1 | i | 1 | -1 | 0 | 0 | i | . | . | . | .
CCc1ccccc1NC(=O)CCS(=O)(=O)c1ccc(Br)cc1 | i | 0 | 8 | -7 | 2 | i | i | i | -0.97 | -6
CCc1nnc(NS(=O)(=O)c2ccc(NC(=S)NC(=O)/C=C/c3ccc([N+](=O)[O-])cc3)cc2)s1 | i | -3 | 5 | 2 | -6 | i | . | . | . | .
COc1ccc(Cn2nnnc2C(c2cc3cccc(C)c3[nH]c2=O)N2CCOCC2)cc1 (configuration not stated) | i | -1 | 14 | 0 | 0 | i | . | . | . | .
COc1ccc(Cn2c(C3CCCCC3)nc3c(c(=O)c4ccccc4n3C)c2=O)cc1 | i | . | -22 | -1 | -4 | . | . | . | . | .
SMILES | ANO1 block | MPTP block | CRFBP-R2 block | CRFR2-BP ag | GRIN3A LBD mod | ANO1 activ | TMEM16A reconf | TMEM16A Ca cntr | Parental YFP cnt | ClC-1 inh
O=CNn1cnc2c(oc3nc(-c4ccccc4)cc(-c4ccco4)c32)c1=O | 25* | 2 | 21 | -1 | 29* | i | 18%* | i | -0.92 | 0
COc1c(C(=O)Nc2ccc(Cc3ccncc3)cc2)ccc2ccccc12 | 100* | 38 | -25 | 2 | 4 | i | i | i | -1.1 | -8
Cc1ccc(S(=O)(=O)NCC(c2ccco2)S(=O)(=O)c2ccccc2)cc1 (configuration not stated) | 25* | -2 | 3 | 0 | 1 | i | i | i | -1.3 | -6
O=C(/C=C/c1ccc(O)cc1)c1c(O)cc(O)cc1O | i | 0 | 12 | -1 | -4 | i | . | . | . | .
Cc1cc2oc(=O)cc(CN3CCN(Cc4ccccc4)CC3)c2cc1O | i | 0 | 6 | -2 | -3 | i | . | . | . | .
COc1cccc(CN2C(=O)C(C)N(C(=O)c3ccccc3)c3ccccc32)c1 (configuration not stated) | 25* | 2 | 116* | 12 | -10 | i | 17%* | i | -0.86 | -14
OCCNc1nc(Nc2ccc(Br)cc2)nc2ccccc12 | 25* | . | -17 | 0 | 1 | . | 22%* | i | -1.4 | -8

Source: PubChem BioAssay (several laboratories)
